Test results: PubChem BioAssay (Tox21)
Results filed as inconclusive are left out. A call without a number means that no potency is given here. Calls of active or inactive are those of the source. Unless noted, calls come from the whole dose curve; as a rule, active = well fitted curve in the direction sought with a large enough effect in the repeat runs; inconclusive = weak or mixed curves; inactive = no such curve, though single readings can be large; an effect the other way counts as inactive or inconclusive.

Columns and labels:
[1] = qHTS assay to identify small molecule agonists of the estrogen receptor alpha (ER-alpha) signaling pathway in the presence of an antagonist - cell viability counter screen (AID 1259386);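 note: cells exposed to compounds for 22 h at 37 °C before the viability read; nearly all actives have a fitted effect of over 30% in size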; note: potency is the fitted concentration of half-maximal effect
How it was run: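 Cytotoxicity was measured in parallel with the ERE-luciferase agonist screen, in the same wells. The cells were VM7Luc4E2, which endogenously express ER-alpha, and treatment was with compounds plus 10.0nM ICI-182,780 for 22hr.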

[2] = molecular target: Progesterone receptor (Homo sapiens) (UniProt P06401); test: qHTS assay to identify small molecule agonists of the progesterone receptor (PR) signaling pathway (AID 1346784; calls by dose curve; note: nearly all actives have a fitted effect of over 30% in size)
Progesterone receptor (Homo sapiens), sequence (P06401 whole entry, looked up): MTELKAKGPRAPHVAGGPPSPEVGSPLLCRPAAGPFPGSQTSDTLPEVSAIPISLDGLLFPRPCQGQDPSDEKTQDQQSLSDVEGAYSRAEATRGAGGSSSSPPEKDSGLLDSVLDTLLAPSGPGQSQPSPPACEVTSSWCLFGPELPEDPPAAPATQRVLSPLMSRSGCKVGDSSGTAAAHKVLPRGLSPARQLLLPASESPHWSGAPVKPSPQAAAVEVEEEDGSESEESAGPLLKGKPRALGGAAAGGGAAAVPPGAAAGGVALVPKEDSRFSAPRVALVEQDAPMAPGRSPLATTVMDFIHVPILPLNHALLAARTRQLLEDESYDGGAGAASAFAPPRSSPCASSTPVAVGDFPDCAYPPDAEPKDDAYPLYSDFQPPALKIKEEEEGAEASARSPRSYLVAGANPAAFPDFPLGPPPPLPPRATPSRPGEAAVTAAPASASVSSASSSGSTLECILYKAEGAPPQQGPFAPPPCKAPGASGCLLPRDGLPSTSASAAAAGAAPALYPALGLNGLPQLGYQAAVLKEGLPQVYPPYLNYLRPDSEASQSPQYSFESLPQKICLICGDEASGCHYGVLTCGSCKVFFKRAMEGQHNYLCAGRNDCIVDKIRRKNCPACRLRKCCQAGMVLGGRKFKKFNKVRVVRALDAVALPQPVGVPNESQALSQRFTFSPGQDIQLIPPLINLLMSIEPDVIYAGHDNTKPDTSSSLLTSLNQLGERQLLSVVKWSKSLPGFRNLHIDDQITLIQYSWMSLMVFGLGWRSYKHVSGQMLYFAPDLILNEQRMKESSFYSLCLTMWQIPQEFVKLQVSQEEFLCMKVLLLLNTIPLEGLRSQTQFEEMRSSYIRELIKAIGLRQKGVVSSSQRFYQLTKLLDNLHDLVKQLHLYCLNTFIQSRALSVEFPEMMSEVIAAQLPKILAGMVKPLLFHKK
How it was run: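 Reporter assay, GripTite PR-UAS-bla HEK 293T cells: 16 hr exposure to DMSO-dissolved compounds at 37C, 5% CO2, in steroid-depleted (2% charcoal-stripped FBS) medium; beta-lactamase measured by FRET fluorescence.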

[3] = molecular target: Progesterone receptor (Homo sapiens) (UniProt P06401); test: qHTS assay to identify small molecule antagonists of the progesterone receptor (PR) signaling pathway (AID 1346795; active = well fitted inhibition curve with a large enough effect in the signal ratio in the repeat runs, not every such curve was filed as active; the % refers to the signal ratio)
How it was run: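 Stimulus R5020 at 1 nM final; cells HEK293T PR-UAS-bla; medium with 2% charcoal-stripped FBS; compound exposure 16 hr at 37C, 5% CO2; detection by FRET beta-lactamase substrate, 2 hr, room temperature.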

[4] = qHTS assay to identify small molecule antagonists of the progesterone receptor (PR) signaling pathway - cell viability counter screen (AID 1346798); note: series mostly up to about 92 µM; nearly all actives have a fitted effect of over 50% in size
How it was run: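 In the same plates used for the beta-lactamase readout, cell viability of compound- and R5020-treated PR-UAS-bla HEK293T cells (16 hr, 37C) was assessed by CellTiter-Glo luminescence.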

[5] = qHTS assay to identify small molecule agonists of the progesterone receptor (PR) signaling pathway - cell viability counter screen (AID 1346799; calls by dose curve; note: nearly all actives have a fitted effect of over 45% in size)
How it was run: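 Multiplexed viability read: CellTiter-Glo luminescence, 30 min RT, following LiveBLAzer FRET measurement on PR-UAS-bla HEK293T cells exposed to compounds 16 hr.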

[6] = qHTS assay to identify small molecule antagonists of the TGF-beta/Smad signaling pathway - cell viability counter screen (AID 1346824); note: nearly all actives have a fitted effect of over 50% in size
How it was run: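 Cytotoxicity counter-screen run in the same wells as the beta-lactamase Smad reporter read: CellTiter-Glo luminescence after 30 min at room temperature. HEK 293T SBE-bla cells had 5 hr compound exposure at 37 C with TGF-beta1 (0.25 ng/mL stock).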

[7] = qHTS assay to identify small molecule agonists of the TGF-beta/Smad signaling pathway - cell viability counter screen (AID 1346829); note: top concentration of the series differs between compounds; nearly all actives have a fitted effect of over 45% in size
How it was run: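 Compound-treated SBE-bla HEK 293T cells (5 hr, 37 C) were assessed for viability with CellTiter-Glo in parallel with the reporter read.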

[8] = qHTS assay to identify small molecule agonists of the TGF-beta/Smad signaling pathway (AID 1346859; active = well fitted activation curve with a large enough effect in the signal ratio in the repeat runs, not every such curve was filed as active; the % refers to the signal ratio; note: series mostly up to about 77 µM)
How it was run: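 Screening used HEK 293T SBE-bla cells at 4,000/well. Test agents: 5 hr, 37 C. Detection: FRET substrate, 2 hr RT, then excitation 405 nm with emissions at 460 and 530 nm.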

[9] = molecular target: Thyrotropin-releasing hormone receptor (Homo sapiens) (UniProt P34981); test: qHTS assay to identify small molecule antagonists of the thyrotropin-releasing hormone receptor (TRHR) signaling pathway (AID 1346877; active = well fitted inhibition curve with a large enough effect in the repeat runs, not every such curve was filed as active; note: series mostly up to about 51 µM)
Thyrotropin-releasing hormone receptor (Homo sapiens), sequence (P34981 whole entry, looked up): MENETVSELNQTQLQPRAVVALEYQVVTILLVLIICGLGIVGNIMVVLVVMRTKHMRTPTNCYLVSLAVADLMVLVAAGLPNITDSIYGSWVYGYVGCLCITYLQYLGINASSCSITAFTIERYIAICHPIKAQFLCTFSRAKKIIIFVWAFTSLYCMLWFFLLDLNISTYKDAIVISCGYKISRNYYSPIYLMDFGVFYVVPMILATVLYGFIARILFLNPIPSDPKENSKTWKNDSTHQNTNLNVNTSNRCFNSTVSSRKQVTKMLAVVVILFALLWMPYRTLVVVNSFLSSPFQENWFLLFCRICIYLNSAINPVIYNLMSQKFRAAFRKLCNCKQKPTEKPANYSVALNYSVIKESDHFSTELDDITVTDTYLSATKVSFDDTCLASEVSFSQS
How it was run: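 Antagonism is measured as suppression of the calcium response to 1 nM TRH in TRHR-HEK293 cells that have been dye-loaded for 2 h at 37 °C after overnight plating. Each compound is tested at 15 concentrations in triplicate.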

[10] = molecular target: Thyrotropin-releasing hormone receptor (Homo sapiens) (UniProt P34981); test: qHTS assay to identify small molecule agonists of the thyrotropin-releasing hormone receptor (TRHR) signaling pathway (AID 1346891; calls by dose curve; note: series mostly up to about 58 µM)
How it was run: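 Readout was intracellular calcium fluorescence in TRHR-Hek293 cells. Cells were incubated 18 h, dye-loaded 2 h at 37 °C, and treated with compound in agonist mode.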

SMILES	Potency [1]	Potency [2]	Potency [3]	Potency [4]	Potency [5]	Potency [6]	Potency [7]	outcome [8]	Potency [9]	outcome [10]
NC(=O)CF	inactive	inactive	inactive	inactive	inactive	inactive	inactive	inactive	inactive	inactive
CC(C)(C)c1ccc(CCOc2ncnc3ccccc23)cc1	inactive	inactive	inactive	inactive	inactive	inactive	inactive	inactive	inactive	inactive
CCc1cnc(C2=NC(C)(C(C)C)C(=O)N2)c(C(=O)O)c1 (stereo unspecified)	inactive	inactive	inactive	inactive	inactive	inactive	inactive	inactive	inactive	inactive
CN1C(=O)CN=C(c2ccccc2)c2cc([N+](=O)[O-])ccc21	inactive	inactive	inactive	inactive	inactive	inactive	inactive	inactive	inactive	inactive
CC(C)OC(=O)Cc1ccccc1	inactive	inactive	inactive	inactive	inactive	inactive	inactive	inactive	inactive	inactive
C=CCc1ccc(OC(=O)Cc2ccccc2)c(OC)c1	inactive	inactive	inactive	inactive	inactive	inactive	inactive	inactive	inactive	inactive
CCOP(=O)(O)C(N)=O	inactive	inactive	inactive	inactive	inactive	inactive	inactive	inactive	inactive	inactive
COC(=O)Cc1ccccc1	inactive	inactive	inactive	inactive	inactive	inactive	inactive	inactive	–	–
O=C(O)c1cc(Cl)ccc1Cl	inactive	inactive	inactive	inactive	inactive	inactive	inactive	inactive	–	–
CCC[N+](CCC)(CCC)CCC	inactive	inactive	inactive	inactive	inactive	inactive	inactive	inactive	inactive	inactive
O=C(O)c1ccc(=O)[nH]c1	inactive	inactive	inactive	inactive	inactive	inactive	inactive	inactive	inactive	inactive
CC(C)(C#N)C(C)(C)C#N	inactive	inactive	inactive	inactive	inactive	inactive	inactive	inactive	–	–
CCCC[N+]1(C)[C@@H]2CC(OC(=O)[C@H](CO)c3ccccc3)C[C@H]1[C@@H]1O[C@@H]12 (stereo partly specified)	inactive	inactive	inactive	inactive	inactive	inactive	inactive	inactive	inactive	inactive
C#CC(O)(C=CCl)CC (stereo unspecified)	inactive	inactive	inactive	inactive	inactive	inactive	inactive	inactive	–	–
CC[N+]1(CCOC(=O)C(O)(c2ccccc2)c2ccccc2)CCCCC1	inactive	inactive	inactive	inactive	inactive	inactive	inactive	inactive	–	–
Cc1cnc(C2=NC(C)(C(C)C)C(=O)N2)c(C(=O)O)c1 (stereo unspecified)	inactive	inactive	inactive	inactive	inactive	inactive	inactive	inactive	inactive	inactive
CCC1(CC)C(=O)NC(=O)NC1=O	inactive	inactive	inactive	inactive	inactive	inactive	inactive	inactive	inactive	inactive
O=C(CCl)CCl	inactive	inactive	inactive	inactive	inactive	inactive	inactive	inactive	inactive	inactive
CCC(C)Cl (stereo unspecified)	inactive	inactive	inactive	inactive	inactive	inactive	inactive	inactive	inactive	inactive
c1ccc2c(c1)sc1ccccc12	inactive	inactive	inactive	inactive	inactive	inactive	inactive	inactive	inactive	inactive
CCSCc1ccccc1OC(=O)NC	inactive	inactive	inactive	inactive	inactive	inactive	inactive	inactive	inactive	inactive
CCOC(=O)NC(O)C(Cl)(Cl)Cl (stereo unspecified)	inactive	inactive	inactive	inactive	inactive	inactive	inactive	inactive	–	–
CCC1(CCC(C)C)C(=O)NC(=O)NC1=O	inactive	inactive	inactive	inactive	inactive	inactive	inactive	inactive	–	–
CCOC(=O)C1OC1(C)c1ccccc1 (stereo unspecified)	inactive	inactive	inactive	inactive	inactive	inactive	inactive	inactive	inactive	inactive
CCC(C)(C)O	inactive	inactive	inactive	inactive	inactive	inactive	inactive	inactive	inactive	inactive
Cc1ccc(N)c(C)c1	inactive	inactive	inactive	inactive	inactive	inactive	inactive	inactive	inactive	inactive

SMILES	Potency [1]	Potency [2]	Potency [3]	Potency [4]	Potency [5]	Potency [6]	Potency [7]	outcome [8]	Potency [9]	outcome [10]
Nc1cc(Cl)cc(C(=O)O)c1Cl	inactive	inactive	inactive	inactive	inactive	inactive	inactive	inactive	inactive	inactive
OCC1CO1 (stereo unspecified)	inactive	inactive	inactive	inactive	inactive	inactive	inactive	inactive	–	–
Cc1ccccc1	inactive	inactive	inactive	inactive	inactive	inactive	inactive	inactive	inactive	inactive
O=[N+]([O-])c1cc(Cl)c(Cl)cc1Cl	inactive	inactive	inactive	inactive	inactive	inactive	inactive	inactive	–	–
C=CC(=O)NC(C)(C)CC(C)=O	inactive	inactive	inactive	inactive	inactive	inactive	inactive	inactive	inactive	inactive
C=C(C)C(=O)OCCCCOC(=O)C(=C)C	inactive	inactive	inactive	inactive	inactive	inactive	inactive	inactive	inactive	inactive
C1CCNCC1	inactive	inactive	inactive	inactive	inactive	inactive	inactive	inactive	–	–
CCCCC#N	inactive	inactive	inactive	inactive	inactive	inactive	inactive	inactive	inactive	inactive
Clc1ccccc1	inactive	inactive	inactive	inactive	inactive	inactive	inactive	inactive	inactive	inactive
O=CC=O	inactive	inactive	inactive	inactive	inactive	inactive	inactive	inactive	–	–
COc1cc(CC#N)cc(OC)c1OC	inactive	inactive	inactive	inactive	inactive	inactive	inactive	inactive	inactive	inactive
O=C1NC(=O)C(=O)C(=O)N1	inactive	inactive	inactive	inactive	inactive	inactive	inactive	inactive	–	–
OC[P+](CO)(CO)CO	inactive	inactive	inactive	inactive	inactive	inactive	inactive	inactive	inactive	inactive
CCCBr	inactive	inactive	inactive	inactive	inactive	inactive	inactive	inactive	inactive	inactive
CC(C)(C)NCC(O)c1ccccc1Cl (stereo unspecified)	inactive	inactive	inactive	inactive	inactive	–	inactive	inactive	inactive	inactive
CCC1CCC(=O)O1 (stereo unspecified)	inactive	inactive	inactive	inactive	inactive	inactive	inactive	inactive	inactive	inactive
O=C(O)C(Cl)(Cl)Br	inactive	inactive	inactive	inactive	inactive	–	inactive	inactive	inactive	inactive
COP(=O)(OC)OC(Br)C(Cl)(Cl)Br (stereo unspecified)	inactive	inactive	inactive	inactive	inactive	–	inactive	inactive	inactive	inactive
CC(C)CCON=O	inactive	inactive	inactive	inactive	inactive	inactive	inactive	inactive	inactive	inactive
CN(C)N	inactive	inactive	inactive	inactive	inactive	inactive	inactive	inactive	inactive	inactive
CCOP(=S)(OCC)Oc1ccc(S(C)=O)cc1 (stereo unspecified)	inactive	inactive	inactive	inactive	inactive	–	inactive	inactive	inactive	inactive
Oc1cccc(Cl)c1	inactive	inactive	inactive	inactive	inactive	–	inactive	inactive	inactive	inactive
Cc1ccc2c(C)cccc2c1	inactive	inactive	inactive	inactive	inactive	inactive	inactive	inactive	inactive	inactive
O=C(Cc1ccccc1)OCCc1ccccc1	inactive	inactive	inactive	inactive	inactive	inactive	inactive	inactive	inactive	inactive
O=C(N/N=C/c1ccc([N+](=O)[O-])o1)c1cc([N+](=O)[O-])cc([N+](=O)[O-])c1O	21.1 µM (active)	inactive	inactive	inactive	inactive	inactive	inactive	inactive	inactive	inactive
CCCCC(CC)CO[N+](=O)[O-] (stereo unspecified)	inactive	inactive	inactive	inactive	inactive	inactive	inactive	inactive	inactive	inactive
